Measurements reported in PubChem BioAssay AID588446 (NMMLSC, 2011).

Target: Integrin alpha-4 (Homo sapiens) (UniProt P13612)
Test: inhibitors of fluorescent LDV binding to VLA-4 – cell-based, plate-based, flow cytometry, set 2, orthogonal assay, dose response (AID 588446)
Conditions: cells, LDV-FITC binding displacement; series mostly up to 66.7 µM; inhibition: at the top concentration;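 active = dose fit with top-dose inhibition above 36% and EC50 error under a fifth of EC50, and EC50 under 30 µM; inactive = the rest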

Chain of Integrin alpha-4 (Homo sapiens) (P13612 whole entry, looked up): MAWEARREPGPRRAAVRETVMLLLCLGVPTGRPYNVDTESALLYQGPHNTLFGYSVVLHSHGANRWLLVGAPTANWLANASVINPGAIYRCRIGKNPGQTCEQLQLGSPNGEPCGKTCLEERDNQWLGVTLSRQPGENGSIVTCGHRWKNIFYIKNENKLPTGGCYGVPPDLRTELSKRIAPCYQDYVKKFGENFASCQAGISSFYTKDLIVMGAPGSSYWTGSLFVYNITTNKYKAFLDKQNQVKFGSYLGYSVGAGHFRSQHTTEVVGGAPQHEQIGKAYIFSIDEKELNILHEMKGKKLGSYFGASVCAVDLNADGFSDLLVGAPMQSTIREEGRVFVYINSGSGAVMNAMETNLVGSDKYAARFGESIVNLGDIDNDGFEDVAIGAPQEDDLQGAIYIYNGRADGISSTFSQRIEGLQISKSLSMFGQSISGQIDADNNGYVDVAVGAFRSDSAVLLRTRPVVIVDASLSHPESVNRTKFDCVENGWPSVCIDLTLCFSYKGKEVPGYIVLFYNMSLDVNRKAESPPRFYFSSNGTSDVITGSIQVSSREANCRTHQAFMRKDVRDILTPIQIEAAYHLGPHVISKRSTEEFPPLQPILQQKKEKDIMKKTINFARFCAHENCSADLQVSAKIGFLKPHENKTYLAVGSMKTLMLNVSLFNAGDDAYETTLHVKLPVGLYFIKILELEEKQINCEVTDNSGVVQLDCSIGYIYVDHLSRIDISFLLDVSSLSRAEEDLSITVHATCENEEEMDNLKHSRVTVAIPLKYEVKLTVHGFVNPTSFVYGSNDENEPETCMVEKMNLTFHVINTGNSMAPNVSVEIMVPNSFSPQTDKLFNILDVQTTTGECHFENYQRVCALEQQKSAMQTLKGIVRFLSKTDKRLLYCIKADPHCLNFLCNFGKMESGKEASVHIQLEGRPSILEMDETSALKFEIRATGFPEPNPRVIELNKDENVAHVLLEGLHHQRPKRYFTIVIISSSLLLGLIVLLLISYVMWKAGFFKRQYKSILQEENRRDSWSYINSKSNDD

inhibition, inactive:
COCCn1c(C2CC(=O)N(c3ccccc3C)C2)nc2ccccc21 (centres undefined) -15
Cn1cc(C(=O)N2CCCC2c2nc3ccccc3s2)cn1 (centres undefined) 18.8
O=C1C2CC=CCC2C(=O)N1Cc1csc(Cc2ccccc2)n1 (centres undefined) 12.2
Cc1ccc(C)n1-c1ccc(C(=O)N(C)Cc2ccco2)cc1 38.8
Cc1ccc(-c2nc(CN3C(=O)C4CC=CCC4C3=O)cs2)cc1 (centres undefined) 36.7
CCn1c(C2CC(=O)N(CCc3ccccc3)C2)nc2ccccc21 (centres undefined) 82.5
COc1ccc(C2CCCN2C(=O)c2sccc2C)cc1OC (centres undefined) 30.2
Cc1cc(C(=O)N2CCCC2c2ccc3c(c2)OCCO3)sc1C (centres undefined) 17
COCC(=O)N1CCC2(CCCN(CCc3ccccc3)C2=O)C1 (centres undefined) 88.4
